Experimental data published in PubChem BioAssay (Tox21).
Several values for one entry are separate records, joined by “and”; a condition that tells them apart may be missing. Identical values can stand only once. Inconclusive results are not listed. Entries that show only a call come without a potency. Activity calls are given as the source filed them. Unless noted, the call rests on the fitted dose curve; in most records, active means well fitted curve in the direction sought with a large enough effect in the repeat runs; inconclusive means weak or mixed curves; inactive means no such curve, though single readings can be large; an effect the other way counts as inactive or inconclusive.

What was measured:
[1] = target: Estrogen receptor beta (Homo sapiens) (UniProt Q92731); assay: qHTS assay to identify small molecule agonists of the estrogen receptor beta (ER-beta) signaling pathway (AID 1259377; active means well fitted activation curve with a large enough effect in the signal ratio in the repeat runs, not every such curve was filed as active; the % refers to the signal ratio; further: potency means the concentration at half of the fitted maximal effect)
Method in brief: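 ER-beta-UAS-bla HEK293T (GripTite) cells carrying a UAS-driven beta-lactamase reporter, in medium with 2% charcoal-stripped FBS, were exposed to compounds for 16 hr at 37C; LiveBLAzer B/G FRET substrate was then added and fluorescence read after 2 hours at room temperature.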

[2] = target: Estrogen receptor beta (Homo sapiens) (UniProt Q92731); assay: qHTS assay to identify small molecule antagonists of the estrogen receptor beta (ER-beta) signaling pathway (AID 1259378; active means well fitted inhibition curve with a large enough effect in the signal ratio in the repeat runs, not every such curve was filed as active; the % refers to the signal ratio; further: potency means the concentration at half of the fitted maximal effect)
Method in brief: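 ER-beta-UAS-bla HEK293T (GripTite) cells in 2% charcoal-stripped FBS medium were preincubated 6 hr at 37C, dosed with compound, then stimulated with 1 nM E2 (final) for 16 hr; beta-lactamase reporter read by B/G FRET fluorescence after 2 hr substrate loading.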

[3] = qHTS assay to identify small molecule agonists of the androgen receptor (AR) signaling pathway in the presence of an antagonist - cell viability counter screen (AID 1259379); further: nearly all actives have a fitted effect of over 25% in size; further: potency means the concentration at half of the fitted maximal effect
Method in brief: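 Seed MDA-kb2 at 3,000 cells/well; incubate 5 hr, 37C, 0% CO2. Add nilutamide to 3.0uM final, then pin compounds at 15 concentrations. Incubate 16 hr. Add CellTiter-Fluor at 15 hr, read fluorescence after 1 hr.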

[4] = qHTS assay to identify small molecule antagonists of the estrogen receptor beta (ER-beta) signaling pathway - cell viability counter screen (AID 1259382); further: nearly all actives have a fitted effect of over 55% in size; further: potency means the concentration at half of the fitted maximal effect
Method in brief: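 In this multiplexed counter screen, cells were seeded at 2,000 per well in medium with 2% charcoal-stripped FBS and incubated 6 hr before compound and 1nM final E2 were added. Sixteen hours later, ATP-based luminescence reported viability.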

[5] = qHTS assay to identify small molecule agonists or antagonists of the thyroid stimulating hormone receptor (TSHR) signaling pathway - wild type cell line counter screen (AID 1259384; calls by dose curve)
Method in brief: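 Wild-type HEK293 cells were plated 18 h at 37 C/5% CO2, pin-dosed with compound plus Ro20-1724 medium, held 30 min at room temperature, then given cAMP-d2 and anti-cAMP-cryptate; fluorescence was read after 1 h. Fifteen concentrations, triplicate.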

[6] = target: Thyrotropin receptor (Homo sapiens) (UniProt P16473); assay: qHTS assay to identify small molecule antagonists of the thyroid stimulating hormone receptor (TSHR) signaling pathway (AID 1259385; calls by dose curve; further: nearly all actives have a fitted effect of over 20% in size; further: potency means the concentration at half of the fitted maximal effect)
Method in brief: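 TSHR-HEK293 cells were plated and held 18 h at 37C/5% CO2, then given compound plus Ro20-1724 and stimulated with TSH at 1.5 ng/mL final. After 30 min at room temperature, cAMP was detected with cAMP-d2/anti-cAMP-cryptate (1 h) by fluorescence.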

[7] = qHTS assay to identify small molecule agonists of the estrogen receptor alpha (ER-alpha) signaling pathway in the presence of an antagonist - cell viability counter screen (AID 1259386);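 further: cells exposed to compounds for 22 h at 37 °C before the viability read; nearly all actives have a fitted effect of over 30% in size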; further: potency means the concentration at half of the fitted maximal effect
Method in brief: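 Viability counter screen using VM7Luc4E2 (full-length ER-alpha, four ERE-luciferase). The cells were treated with compounds alongside ICI-182,780 10.0nM for 22hr, and live-cell protease fluorescence was quantified with CellTiter-Fluor.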

[8] = target: Progesterone receptor (Homo sapiens) (UniProt P06401); assay: qHTS assay to identify small molecule antagonists of the progesterone receptor (PR) signaling pathway (AID 1346795; active means well fitted inhibition curve with a large enough effect in the signal ratio in the repeat runs, not every such curve was filed as active; the % refers to the signal ratio; further: potency means the concentration at half of the fitted maximal effect)
Method in brief: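 PR-UAS-bla HEK293T cells carrying a UAS-driven beta-lactamase reporter were plated in medium with 2% charcoal-stripped FBS and rested 6 hr at 37C. Compounds were added with 1 nM R5020 (final) for 16 hr, then FRET substrate loaded 2 hr at room temperature.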

[9] = qHTS assay to identify small molecule agonists of the progesterone receptor (PR) signaling pathway - cell viability counter screen (AID 1346799; calls by dose curve; further: nearly all actives have a fitted effect of over 45% in size; further: potency means the concentration at half of the fitted maximal effect)
Method in brief: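 PR-UAS-bla HEK293T cells, 3,000 per well in medium with 2% charcoal-stripped FBS, were preincubated 6 hr at 37C, then exposed to compounds for 16 hr; viability was read as CellTiter-Glo luminescence after 30 min at room temperature.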

[10] = target: Thyrotropin-releasing hormone receptor (Homo sapiens) (UniProt P34981); assay: qHTS assay to identify small molecule antagonists of the thyrotropin-releasing hormone receptor (TRHR) signaling pathway (AID 1346877; active means well fitted inhibition curve with a large enough effect in the repeat runs, not every such curve was filed as active; further: potency means the concentration at half of the fitted maximal effect)
Method in brief: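 Following an 18 h incubation at 37 °C and a 2 h calcium dye load, TRHR-HEK293 cells were exposed to compound (5 min, room temperature) and challenged with TRH, 1 nM final.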

[11] = target: Thyrotropin-releasing hormone receptor (Homo sapiens) (UniProt P34981); assay: qHTS assay to identify small molecule agonists of the thyrotropin-releasing hormone receptor (TRHR) signaling pathway (AID 1346891; calls by dose curve; further: potency means the concentration at half of the fitted maximal effect; on activation: series mostly up to about 58 µM)
Method in brief: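 TRHR-expressing HEK293 cells were plated 18 h at 37 °C/5% CO2, loaded with calcium dye 2 h at 37 °C, then given compound in DMSO; fluorescence was read kinetically for 3 min at 1 s intervals.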

[12] = Human pregnane X receptor (PXR) small molecule agonists, qHTS cell viability counter screen (AID 1346977); further: nearly all actives have a fitted effect of over 50% in size; further: potency means the concentration at half of the fitted maximal effect
Method in brief: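 PXR-Luc HepG2 cells in medium with 5% charcoal-stripped FBS were pre-incubated 5hr, then exposed to compounds for 24hr at 37C. Viability was read in the same wells by CellTiter-Fluor fluorescence, reagent added after 23hr with a 1hr incubation.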

[13] = qHTS assay to identify small molecule agonists of the estrogen receptor beta (ER-beta) signaling pathway - cell viability counter screen (AID 1259380); further: nearly all actives have a fitted effect of over 30% in size; further: potency means the concentration at half of the fitted maximal effect
Method in brief: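 CellTiter-Glo read, 30 min RT, same wells as bla assay; cells ER-beta-UAS-bla HEK293T; 16 hr compound, 37C; medium 2% charcoal-stripped FBS.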

[14] = target: Progesterone receptor (Homo sapiens) (UniProt P06401); assay: qHTS assay to identify small molecule agonists of the progesterone receptor (PR) signaling pathway (AID 1346784; calls by dose curve; further: nearly all actives have a fitted effect of over 30% in size)
Method in brief: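 PR-UAS-bla HEK 293T cells carrying a UAS-driven beta-lactamase reporter were seeded in medium with 2% charcoal-stripped FBS, preincubated 6 hr at 37C, then exposed to compounds in DMSO for 16 hr; agonism was read by LiveBLAzer B/G FRET fluorescence.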

[15] = qHTS assay to identify small molecule antagonists of the progesterone receptor (PR) signaling pathway - cell viability counter screen (AID 1346798); further: nearly all actives have a fitted effect of over 50% in size; further: potency means the concentration at half of the fitted maximal effect
Method in brief: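 PR-UAS-bla HEK293T cells in medium with 2% charcoal-stripped FBS were treated with compounds plus R5020 for 16 hr at 37C. Cell viability was then read by CellTiter-Glo luminescence after 30 min at room temperature in the same wells.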

[16] = qHTS assay to identify small molecule antagonists of the TGF-beta/Smad signaling pathway - cell viability counter screen (AID 1346824); further: nearly all actives have a fitted effect of over 50% in size; further: potency means the concentration at half of the fitted maximal effect
Method in brief: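 SBE-bla HEK 293T cells were plated overnight at 37 C, then given compounds in DMSO plus TGF-beta1 (added as 0.25 ng/mL solution) for 5 hr. After the bla read, CellTiter-Glo was added to the same wells and luminescence read after 30 min at room temperature.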

[17] = qHTS assay to identify small molecule agonists of the TGF-beta/Smad signaling pathway (AID 1346859; active means well fitted activation curve with a large enough effect in the signal ratio in the repeat runs, not every such curve was filed as active; the % refers to the signal ratio; further: series mostly up to about 77 µM)
Method in brief: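 HEK 293T cells stably carrying a beta-lactamase reporter driven by the Smad binding element were seeded overnight, exposed to DMSO-dissolved compounds for 5 hr at 37 C, 5% CO2, then loaded with FRET substrate for 2 hr at room temperature.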

[18] = target: Estrogen receptor (Homo sapiens) (UniProt P03372); assay: qHTS assay to identify small molecule agonists of the estrogen receptor alpha (ER-alpha) signaling pathway in the presence of an antagonist (AID 1259383; calls by dose curve; further: nearly all actives have a fitted effect of over 15% in size; further: potency means the concentration at half of the fitted maximal effect; on activation: top concentration of the series differs between compounds)
Method in brief: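 Stably transfected VM7Luc4E2 reporter cells, kept 5 days in charcoal-stripped serum, received ICI-182,780 at 10.0nM final before compound addition. Following 22hr incubation at 37C and 5% CO2, luciferase signal was read by luminescence.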

[19] = qHTS assay to identify small molecule agonists of the TGF-beta/Smad signaling pathway - cell viability counter screen (AID 1346829); further: nearly all actives have a fitted effect of over 45% in size; further: potency means the concentration at half of the fitted maximal effect
Method in brief: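 Luminescence from CellTiter-Glo, read after a 30 min room-temperature incubation, gives cell viability of SBE-bla HEK 293T cells treated 5 hr with compounds at 37 C.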

[20] = target: Androgen receptor (Homo sapiens) (UniProt P10275); assay: qHTS assay to identify small molecule agonists of the androgen receptor (AR) signaling pathway in the presence of an antagonist (AID 1259381; calls by dose curve; further: nearly all actives have a fitted effect of over 15% in size)
Method in brief: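 Test compounds at 15 concentrations were incubated for 16hr with MDA-kb2 reporter cells in presence of 3.0uM nilutamide (final). Signal: ONE-Glo luciferase luminescence.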

Sequence of Estrogen receptor beta (Homo sapiens) (Q92731 whole entry, looked up): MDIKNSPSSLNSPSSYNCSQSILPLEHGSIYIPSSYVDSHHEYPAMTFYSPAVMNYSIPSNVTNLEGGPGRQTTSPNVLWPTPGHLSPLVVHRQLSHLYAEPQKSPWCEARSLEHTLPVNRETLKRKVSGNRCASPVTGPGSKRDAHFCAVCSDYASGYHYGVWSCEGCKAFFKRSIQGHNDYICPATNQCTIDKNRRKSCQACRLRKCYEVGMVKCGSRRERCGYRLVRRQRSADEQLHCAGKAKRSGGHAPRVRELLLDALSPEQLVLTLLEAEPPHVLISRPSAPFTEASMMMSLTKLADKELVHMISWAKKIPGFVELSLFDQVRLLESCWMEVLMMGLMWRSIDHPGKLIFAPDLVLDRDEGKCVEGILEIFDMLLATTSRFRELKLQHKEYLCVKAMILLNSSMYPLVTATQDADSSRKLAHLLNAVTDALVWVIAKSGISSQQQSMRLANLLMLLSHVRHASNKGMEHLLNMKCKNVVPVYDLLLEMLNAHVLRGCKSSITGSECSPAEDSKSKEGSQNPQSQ
Sequence of Thyrotropin-releasing hormone receptor (Homo sapiens) (P34981 whole entry, looked up): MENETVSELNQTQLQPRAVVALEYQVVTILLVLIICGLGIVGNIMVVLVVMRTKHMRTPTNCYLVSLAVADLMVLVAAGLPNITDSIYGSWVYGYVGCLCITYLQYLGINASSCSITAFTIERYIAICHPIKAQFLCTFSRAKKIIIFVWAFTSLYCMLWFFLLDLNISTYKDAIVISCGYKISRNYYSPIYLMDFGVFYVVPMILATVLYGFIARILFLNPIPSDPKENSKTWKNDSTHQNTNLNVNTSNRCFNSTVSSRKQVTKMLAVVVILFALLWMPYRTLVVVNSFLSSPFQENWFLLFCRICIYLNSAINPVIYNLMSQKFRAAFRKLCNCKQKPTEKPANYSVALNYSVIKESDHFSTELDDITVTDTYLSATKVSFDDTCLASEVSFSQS
Sequence of Estrogen receptor (Homo sapiens) (P03372 whole entry, looked up): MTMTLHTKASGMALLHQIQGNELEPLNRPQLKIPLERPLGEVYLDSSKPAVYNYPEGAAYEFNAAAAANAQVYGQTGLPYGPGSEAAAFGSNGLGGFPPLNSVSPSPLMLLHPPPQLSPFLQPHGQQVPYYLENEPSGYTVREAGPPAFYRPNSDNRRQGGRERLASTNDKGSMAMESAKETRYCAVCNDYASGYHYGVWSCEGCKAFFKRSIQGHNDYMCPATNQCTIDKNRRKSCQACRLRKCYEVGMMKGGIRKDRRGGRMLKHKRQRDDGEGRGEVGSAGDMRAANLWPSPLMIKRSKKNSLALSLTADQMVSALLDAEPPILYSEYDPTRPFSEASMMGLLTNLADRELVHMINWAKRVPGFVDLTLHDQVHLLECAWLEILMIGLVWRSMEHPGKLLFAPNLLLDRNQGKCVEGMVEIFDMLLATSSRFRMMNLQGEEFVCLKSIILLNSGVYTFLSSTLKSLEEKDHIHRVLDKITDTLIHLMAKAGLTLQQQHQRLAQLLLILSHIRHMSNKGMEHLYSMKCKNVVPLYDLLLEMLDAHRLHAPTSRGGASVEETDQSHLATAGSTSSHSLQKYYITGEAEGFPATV
Sequence of Thyrotropin receptor (Homo sapiens) (P16473 whole entry, looked up): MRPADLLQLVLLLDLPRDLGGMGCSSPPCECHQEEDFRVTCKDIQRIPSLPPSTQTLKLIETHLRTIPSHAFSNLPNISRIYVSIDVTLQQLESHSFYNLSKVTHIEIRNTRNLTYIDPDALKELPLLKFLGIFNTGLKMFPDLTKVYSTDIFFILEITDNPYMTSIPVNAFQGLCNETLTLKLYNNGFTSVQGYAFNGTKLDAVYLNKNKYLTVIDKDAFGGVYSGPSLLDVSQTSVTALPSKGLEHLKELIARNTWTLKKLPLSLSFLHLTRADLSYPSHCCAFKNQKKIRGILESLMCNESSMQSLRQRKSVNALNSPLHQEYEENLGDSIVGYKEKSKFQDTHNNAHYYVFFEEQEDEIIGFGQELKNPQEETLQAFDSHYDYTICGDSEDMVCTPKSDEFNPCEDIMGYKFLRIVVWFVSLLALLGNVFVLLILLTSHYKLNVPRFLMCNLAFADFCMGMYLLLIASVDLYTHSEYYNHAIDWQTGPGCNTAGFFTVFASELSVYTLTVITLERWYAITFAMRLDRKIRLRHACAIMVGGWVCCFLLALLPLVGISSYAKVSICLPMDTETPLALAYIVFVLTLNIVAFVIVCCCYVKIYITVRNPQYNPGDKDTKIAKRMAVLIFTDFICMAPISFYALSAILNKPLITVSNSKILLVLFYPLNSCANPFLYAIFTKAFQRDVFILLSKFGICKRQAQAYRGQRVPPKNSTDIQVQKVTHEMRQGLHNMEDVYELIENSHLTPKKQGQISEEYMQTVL
Sequence of Progesterone receptor (Homo sapiens) (P06401 whole entry, looked up): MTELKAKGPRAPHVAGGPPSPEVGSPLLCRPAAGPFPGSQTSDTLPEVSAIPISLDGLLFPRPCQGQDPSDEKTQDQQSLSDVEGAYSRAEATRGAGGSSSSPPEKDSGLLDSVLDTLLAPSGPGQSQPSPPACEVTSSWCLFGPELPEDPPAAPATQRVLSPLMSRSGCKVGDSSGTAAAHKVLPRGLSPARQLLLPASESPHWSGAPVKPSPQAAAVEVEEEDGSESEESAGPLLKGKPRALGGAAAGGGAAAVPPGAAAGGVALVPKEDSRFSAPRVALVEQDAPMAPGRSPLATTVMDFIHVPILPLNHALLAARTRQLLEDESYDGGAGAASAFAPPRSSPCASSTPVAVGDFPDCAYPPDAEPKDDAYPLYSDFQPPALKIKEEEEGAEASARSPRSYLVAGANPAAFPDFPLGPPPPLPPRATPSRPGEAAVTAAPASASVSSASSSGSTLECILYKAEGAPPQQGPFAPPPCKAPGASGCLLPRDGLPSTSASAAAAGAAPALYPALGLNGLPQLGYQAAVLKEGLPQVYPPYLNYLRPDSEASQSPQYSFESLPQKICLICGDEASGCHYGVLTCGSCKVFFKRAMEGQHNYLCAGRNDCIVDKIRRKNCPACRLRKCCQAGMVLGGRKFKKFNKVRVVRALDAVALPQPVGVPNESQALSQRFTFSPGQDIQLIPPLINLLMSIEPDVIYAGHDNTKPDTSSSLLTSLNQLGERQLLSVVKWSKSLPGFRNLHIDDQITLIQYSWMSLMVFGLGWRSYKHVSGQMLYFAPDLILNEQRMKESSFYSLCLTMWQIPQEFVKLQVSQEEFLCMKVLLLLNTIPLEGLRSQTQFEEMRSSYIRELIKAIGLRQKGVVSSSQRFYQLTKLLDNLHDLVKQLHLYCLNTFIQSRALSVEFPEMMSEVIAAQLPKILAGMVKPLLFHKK
Sequence of Androgen receptor (Homo sapiens) (P10275 whole entry, looked up): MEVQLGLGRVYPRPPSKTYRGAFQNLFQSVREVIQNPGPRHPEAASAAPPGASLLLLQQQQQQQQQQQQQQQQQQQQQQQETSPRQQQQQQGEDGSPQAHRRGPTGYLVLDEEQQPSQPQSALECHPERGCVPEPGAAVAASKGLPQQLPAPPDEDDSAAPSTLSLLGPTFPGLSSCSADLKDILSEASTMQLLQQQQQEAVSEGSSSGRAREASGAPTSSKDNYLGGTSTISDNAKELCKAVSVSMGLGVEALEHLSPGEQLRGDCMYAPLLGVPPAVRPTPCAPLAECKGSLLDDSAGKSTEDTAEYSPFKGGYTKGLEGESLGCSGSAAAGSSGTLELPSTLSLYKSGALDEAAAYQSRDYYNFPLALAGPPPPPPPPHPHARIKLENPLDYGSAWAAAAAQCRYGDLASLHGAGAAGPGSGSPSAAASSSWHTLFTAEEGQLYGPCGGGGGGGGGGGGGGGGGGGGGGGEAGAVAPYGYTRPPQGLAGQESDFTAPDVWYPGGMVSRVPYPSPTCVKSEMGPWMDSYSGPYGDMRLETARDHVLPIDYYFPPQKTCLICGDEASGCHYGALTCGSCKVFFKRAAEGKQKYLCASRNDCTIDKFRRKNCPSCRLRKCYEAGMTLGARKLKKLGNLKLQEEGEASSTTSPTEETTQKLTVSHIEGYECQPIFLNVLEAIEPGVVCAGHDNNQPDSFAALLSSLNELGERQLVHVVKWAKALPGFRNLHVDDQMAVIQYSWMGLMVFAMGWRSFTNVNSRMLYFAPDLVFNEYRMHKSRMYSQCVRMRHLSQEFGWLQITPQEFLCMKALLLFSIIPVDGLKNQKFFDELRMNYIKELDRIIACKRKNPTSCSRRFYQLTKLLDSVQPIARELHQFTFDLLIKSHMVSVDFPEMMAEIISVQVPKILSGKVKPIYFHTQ

| Compound | Potency [1] | Potency [2] | Potency [3] | Potency [4] | outcome [5] | Potency [6] | Potency [7] | Potency [8] | Potency [9] | Potency [10] | Potency [11] | Potency [12] | Potency [13] | outcome [14] | Potency [15] | Potency [16] | Potency [17] | Potency [18] | Potency [19] | Potency [20] |
| --- | --- | --- | --- | --- | --- | --- | --- | --- | --- | --- | --- | --- | --- | --- | --- | --- | --- | --- | --- | --- |
| O=C1NCN(c2ccccc2)C12CCN(CCCC(c1ccc(F)cc1)c1ccc(F)cc1)CC2 | inactive | 18.8 µM (active) | 29.8 µM (active) | 26.6 µM (active) | inactive | inactive | inactive | 26.6 µM (active) | inactive | inactive | inactive | 29.8 µM (active) | – | – | – | – | – | – | – | – |
| CCC(=O)OCCc1ccccc1 | inactive | inactive | – | inactive | inactive | inactive | inactive | – | inactive | inactive | inactive | inactive | inactive | inactive | inactive | inactive | inactive | – | – | – |
| CCCCOc1ccc(C(=O)CCN2CCCCC2)cc1 | inactive | inactive | 29.8 µM (active) | inactive | inactive | – | inactive | inactive | inactive | inactive | inactive | – | – | – | inactive | inactive | inactive | inactive | inactive | – |
| CCN=c1cc2oc3cc(NCC)c(C)cc3c(-c3ccccc3C(=O)OCC)c-2cc1C | inactive | 0.272 µM (active) | – | 54.3 µM (active) and 34.4 µM (active) | – | – | 9.65 µM (active) and 9.69 µM (active) | 48.4 µM (active) and 54.5 µM (active) | 48.4 µM (active) | 8.47 µM (active) and 10.7 µM (active) | 6.89 µM (active) and 5.49 µM (active) | 2.51 µM (active) and 1.54 µM (active) | 54.3 µM (active) and 24.3 µM (active) | inactive | 61.1 µM (active) | 48.8 µM (active) and 49 µM (active) | – | inactive | 48.8 µM (active) and 49 µM (active) | – |
| CC(C)N=C(N)/N=C(\N)Nc1ccc(Cl)cc1 | inactive | – | inactive | – | – | – | inactive | – | inactive | inactive | inactive | – | 23.7 µM (active) | inactive | inactive | inactive | inactive | – | inactive | – |
| Cc1cn[nH]c1 | inactive | inactive | – | inactive | inactive | inactive | inactive | inactive | inactive | – | – | inactive | – | inactive | inactive | inactive | inactive | inactive | inactive | – |
| CCCCCCCOC(=O)c1ccc(O)cc1 | inactive | – | inactive | – | – | – | inactive | 24.4 µM (active) and 38.6 µM (active) | – | – | – | inactive | 30.7 µM (active) and 24.3 µM (active) | – | inactive | inactive | inactive | 48.6 µM (active) | inactive | – |
| Cc1c(C)n(Cc2ccccc2)c2ccc(C(=O)OCCN(C)C)cc12 | inactive | 23.7 µM (active) | – | – | inactive | inactive | inactive | 26.6 µM (active) | – | inactive | inactive | 21.1 µM (active) | – | inactive | inactive | – | inactive | – | inactive | – |
| CN(C)CCOC(c1ccccc1)c1ccccc1 (tested in a mixture with another compound) | inactive | – | – | – | inactive | inactive | – | – | – | inactive | inactive | – | 69.1 µM (active) | – | – | inactive | inactive | inactive | inactive | – |
| O=C[C@H](O)[C@H](O)[C@H](O)CO | inactive | – | inactive | inactive | inactive | inactive | inactive | inactive | inactive | inactive | inactive | inactive | inactive | inactive | – | – | inactive | – | inactive | inactive |
| O=C1Nc2ccc(Cl)cc2[C@@](C#CC2CC2)(C(F)(F)F)O1 | inactive | 23.7 µM (active) | – | – | inactive | inactive | inactive | 7.5 µM (active) | – | inactive | inactive | – | – | – | – | – | inactive | inactive | inactive | – |
| CN1CCN(C2Cc3ccccc3Sc3ccc(Cl)cc32)CC1 (stereo not drawn) | inactive | – | – | 18.8 µM (active) | inactive | – | inactive | 26.6 µM (active) | 29.8 µM (active) | inactive | inactive | – | 21.1 µM (active) | – | – | – | inactive | inactive | inactive | – |
| CC1CCCNC1 (stereo not drawn) | inactive | – | inactive | inactive | inactive | inactive | inactive | – | – | inactive | inactive | – | inactive | inactive | – | inactive | inactive | – | inactive | – |
| Cc1nc(Nc2ncc(C(=O)Nc3c(C)cccc3Cl)s2)cc(N2CCN(CCO)CC2)n1 | inactive | 23.7 µM (active) | – | inactive | inactive | 26.6 µM (active) | – | 13.3 µM (active) | inactive | inactive | inactive | 9.44 µM (active) | – | – | inactive | inactive | inactive | inactive | inactive | – |
| CCCCCCOc1ccc(O)cc1 | inactive | – | – | – | inactive | inactive | inactive | 13.7 µM (active) | inactive | inactive | inactive | – | – | – | inactive | inactive | inactive | inactive | – | inactive |
| C/C=C/C=N/NC(=O)c1ccncc1 | inactive | – | inactive | inactive | inactive | – | inactive | inactive | inactive | inactive | inactive | inactive | inactive | inactive | – | inactive | inactive | – | – | – |
| Oc1ccc(-c2ccc(O)cc2)cc1 | 2.75 µM (active) | – | inactive | inactive | inactive | inactive | inactive | – | – | inactive | inactive | – | – | – | inactive | – | inactive | – | inactive | – |
